Source: PubChem (National Center for Advancing Translational Sciences (NCATS))
JMJD2A Tudor inh – JMJD2A Tudor domain (human) inhibition; O75164; AlphaScreen JMJD2A-Tudor / H3K4me3 peptide binding; Potency, µM (top dose mostly 114 µM), most hits filed as inhibitors; actives 4.4% (n = 390,000); AID 504339; further: nearly all actives have a fitted effect of over 50% in size
HP1b binding inh – blocks HP1-beta chromodomain binding to methylated histone tails | P83916 | Potency, µM (highest dose often 114 µM), actives largely listed as inhibitors | AlphaScreen HP1-beta / biotin-H3K9me3 peptide binding | actives 0.56% (n = 390,000); further: nearly all actives have a fitted effect of over 70% in size
Target sequence (P83916 whole entry, looked up): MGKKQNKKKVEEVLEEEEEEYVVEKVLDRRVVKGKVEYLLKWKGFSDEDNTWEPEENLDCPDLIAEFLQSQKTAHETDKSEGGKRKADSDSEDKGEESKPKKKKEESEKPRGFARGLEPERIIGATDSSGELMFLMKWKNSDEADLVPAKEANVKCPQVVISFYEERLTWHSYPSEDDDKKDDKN
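HP1-beta protein (50 nM final) preincubated 30 min at room temperature with biotinylated H3(1-18)K9me3 peptide (50 nM) in PBS pH 7.4, 0.01% Tween-20, then compound added for 30 min. AlphaScreen streptavidin donor/nickel chelate acceptor beads (10 ug/mL final), 30 min dark, luminescence read.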
BAZ2B block – BAZ2B (human) inhibition | Q9UIF8 | actives 4.4% (n = 360,000) | Potency, µM (doses to about 114 µM), usual class: inhibitors | AlphaScreen BAZ2B-H3K14Ac peptide displacement; further: nearly all actives have a fitted effect of over 60% in size
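AlphaScreen luminescence quantifies BAZ2B engagement of H3K14Ac peptide; the protein and biotinylated peptide are both at 50 nM final, buffer PBS pH 7.4 with 0.01% Tween-20, all steps at room temperature.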
G9a block – blocks human histone lysine methyltransferase G9a | Q96KQ7 | G9a H3K9 monomethylation, AlphaScreen, 2 h | Potency, µM (series often up to 102 µM), actives largely listed as inhibitors | actives 8.8% (n = 350,000) | AID 504332; further: nearly all actives have a fitted effect of over 75% in size
Target sequence (Q96KQ7 913-1193 limits assumed): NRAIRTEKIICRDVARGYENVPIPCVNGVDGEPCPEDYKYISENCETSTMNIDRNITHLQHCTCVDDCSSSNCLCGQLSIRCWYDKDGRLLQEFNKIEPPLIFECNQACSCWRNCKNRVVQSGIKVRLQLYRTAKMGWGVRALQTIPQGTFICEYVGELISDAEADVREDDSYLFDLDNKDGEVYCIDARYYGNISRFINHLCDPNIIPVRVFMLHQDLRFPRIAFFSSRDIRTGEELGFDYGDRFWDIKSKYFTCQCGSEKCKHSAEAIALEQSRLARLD
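AlphaScreen read-out: biotin-H3K9 peptide (500 nM) methylation by 20 nM enzyme with 20 uM SAM, 2 h at room temperature after 15 min compound preincubation; anti-monomethyl H3K9 antibody plus donor/acceptor beads, 10 min dark.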
GLS inh – inhibitors of human glutaminase (GLS) | actives 0.21% (n = 410,000) | AID 624170 | Potency, µM (series often up to 45.5 µM), most hits filed as inhibitors | GLS enzymatic activity, qHTS titration | O94925
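hKGA; 45 mM KH2PO4 pH 8.2 + 0.02% Tween-20; cpd via pin tool; 1 mM Gln soln; GluOx/HRP/Amplex Red; RT 30 min; fluor. t0 & final.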
Numbers stand for hits; 0 = inactive; ? = inconclusive; - = no result shown; ! = not active in a repeat; [ ] = dose if it differs, or a comment. Most compounds without a hit are left out; they make up all but 10% or so of the library. The call rests on the fitted dose curve; in most records, active means well fitted curve in the direction sought with a large enough effect; inconclusive means small, poorly fitted or top-dose-only effect, or another doubt; inactive means no such curve, though single readings can be large; an effect the other way counts as inactive or inconclusive.

SMILES	JMJD2A Tudor inh	HP1b binding inh	BAZ2B block	G9a block	GLS inh
Cc1cccc(NC(=O)CSc2nnc(C)c(=O)n2N)c1	0	0	-	0	0
C=CC1=C(C(=O)O)N2C(=O)[C@@H](NC(=O)/C(=N\O)c3csc(N)n3)[C@H]2SC1 (stereo in doubt)	20µM	0	-	-	?
CC(=O)N1CCc2cc(S(=O)(=O)NCCCOC(C)C)ccc21	0	0	0	0	0
CCNC(=S)NNc1nc(N2CCOCC2)nc(N2CCOCC2)n1	0	0	-	?	0
Cc1ccc(-n2nc(C)c3c2OC(N)=C(C#N)C3c2ccco2)cc1 (centres undefined)	56µM	45µM	18µM	?	0
CCCCC1CCC(C(=O)N(CC(C)C)c2c(N)n(CCCC)c(=O)[nH]c2=O)CC1 (centres undefined)	0	0	0	0[0.501 µM]	0
CCOC(=O)N1CCN(CCC(=O)c2ccc(Cl)cc2)CC1	0	0	0	?	0
CCN1CCN(c2cc(C)c3cc(NC(=S)NCCCOC)ccc3n2)CC1	0	0	0	?	0
COCCn1c(SCC(=O)N2CCCCC2)nc2ccccc2c1=O	0	0	0	?	0
Cc1ccc(NC(=O)CC(C)CC2=NS(=O)(=O)c3ccccc3N2)cc1 (centres undefined)	0	0	0	-	0
CCc1nnc(NC(=O)Cc2c[nH]c3ccccc23)s1	0	0	0	45µM	0
Cc1ccc(-c2nnc(N3CCN(C(=O)c4cccs4)CC3)c3ccccc23)cc1	0	0	0	?	20µM
COc1ccc(NC(=O)CSc2nc3[nH]ncc3c(=O)n2-c2ccccc2OC)cc1OC	0	0	0	?	0
CCN1CCN(c2nc3c(c(=O)[nH]c(=O)n3C)n2CCSc2nc3ccccc3s2)CC1	0	0	0	?	0
Cc1cc(SC#N)cc(C)c1NC(=O)CCl	0	0	0	?	0
COc1ccc(C2CC(=O)N(Cc3cccc(F)c3)c3ccccc3S2)cc1 (centres undefined)	0	0	0	0	0
O=C(N/N=C/c1ccc(-c2ccccc2[N+](=O)[O-])o1)c1cccnc1	0	0	0	0[12.7 µM]	0
O=[N+]([O-])c1ccc(Cl)c(-c2ccc(/C=N/n3cnnc3)o2)c1	?	0	?	71µM	0
O=C(Nc1cccc(S(=O)(=O)N2CCCCC2)c1)c1ccccn1	?	0	?	5.62µM	0
O=C(CSc1nnc(-c2cccnc2)s1)Nc1ccnc2ccccc12	0	0	0	?	0
CC(C)C1Cc2c(sc3ncnc(NN)c23)CO1 (centres undefined)	25µM	0	28µM	0[2.33 µM]	11µM
O/N=C/c1cc(Br)ccc1OCc1ccc(F)cc1	0	0	-	-	0
C/C(=C\c1ccc(C(=O)O)cc1)c1ccc2c(c1)C(C)(C)CCC2(C)C	0	0	0	16µM!	0
CCOc1ccccc1CN1CCNC(=O)C1CC(=O)NCCCn1cccn1 (centres undefined)	0	0	?	79µM	0
O=C(Nc1nnc(-c2ccccc2F)s1)Nc1ccccc1F	0	0	0	0	0
SMILES	JMJD2A Tudor inh	HP1b binding inh	BAZ2B block	G9a block	GLS inh
CC12CCC(=O)N1C(C(=O)Nc1nc3c(F)cc(F)cc3s1)CS2 (centres undefined)	0	0	0	44.7µM	0
CCOC(=O)N1CCN(S(=O)(=O)c2ccc(C(=O)Nc3sc4c(c3C(=O)OC)CCN(C)C4)cc2)CC1	0	0	0	56µM	0
CC(C)c1ccc(CN(C)CC(O)c2ccccc2)cc1 (centres undefined)	0	0	89µM	?	0
Cc1cc(NC(=O)Nc2ccc(F)c(Cl)c2)no1	0	0	0	0	0
CCc1nnc2c(Nc3ccc(N(CC)CC)cc3C)nc3ccccc3n12	16µM	?	32µM	18µM	0
CC(=O)Oc1ccc(N2C(=O)[C@@H]3[C@H](C2=O)[C@H]2c4ccccc4C=NN2[C@@H]3C(C)=O)cc1	0	0	0	?	0
COc1ccc(/C=C2/C(=O)ON=C2C)cc1Cl	0	0	0	15.8µM	?
NNS(=O)(=O)c1ccc(N2CCCC2=O)c([N+](=O)[O-])c1	25µM	0	0	10µM	0
Cc1cc2c(NC(=O)CC(C)(C)CC(=O)O)cccc2nn1	0	0	50.1µM	-	?
O=C(CN1CCN(CC(=O)c2ccc(F)cc2)CC1)Nc1ccccc1Cl	0	0	0	7.08µM	0
O=C(COc1ccc(Cl)cc1)N1N=C(c2cccs2)CC1c1ccco1 (centres undefined)	0	0	-	-	0
O=C(NCCCO)/C(=C\c1ccco1)NC(=O)c1ccco1	0	0	0	71µM	0
N#Cc1nc(-c2ccccc2)oc1N1CCCCC1	0	0	0	?	0
COc1cccc(CSc2ccc(S(=O)(=O)N3CCOCC3)cc2C(=O)NCC2CCCO2)c1OC (centres undefined)	0	0	0	39.8µM	0
N=C1/C(=C\c2ccc(SCc3ccccc3)o2)C(=O)N=C2SC(CC(=O)N3CCOCC3)=NN12	?	0	44.7µM	?	0
CN1CCN(C(=S)NC(=O)c2ccccc2Cl)CC1	0	0	0	50µM	0
CN1c2ccccc2Oc2nnc(Cl)cc21	0	0	0	0	0
O=C(CN1C(=O)NC(c2ccccc2)(c2ccccc2)C1=O)c1c[nH]c2ccccc12	-	-	0	0	-
C=CCNC(=O)c1ccc(-c2cccc([N+](=O)[O-])c2)o1	0	0	0	0	0
CCOC(=O)c1c(C)[nH]c(C)c1S(=O)(=O)N1CCN(c2ccc(F)cc2)CC1	0	0	71µM	-	0
COCc1nnc(NC(=O)c2ccc(S(=O)(=O)N3CCOCC3)cc2)o1	32µM	0	18µM	-	0
O=C(O)C1Cc2ccccc2CN1S(=O)(=O)c1ccccc1 (centres undefined)	0	0	?	?	0
CCN(CC)S(=O)(=O)c1cccc(NC(=O)CSc2nnc(N)s2)c1	0	0	0	18µM	0
O=C(NNC(=S)NC(=O)c1cccs1)c1cccnc1	0	0	0	45µM	?
Cc1cccc(C)c1OCCCCN1CCCCC1	28µM	?	?	79µM	0
Oc1ccccc1Nc1nc(NCc2ccco2)c2ccccc2n1	?	0	44.7µM	50.1µM	0
Oc1c(-c2cc(-c3ccco3)[nH]n2)ccc2ccccc12	?	0	?	?	0
COc1cccc(CNCCNC(=O)c2ccco2)c1OC	?	0	50µM	11µM	0
COc1ccc(/C=C2\CC/C(=C\c3ccc(OC)c(OC)c3)C2=O)cc1OC	?	0	20µM	?	0
CS(=O)(=O)N(CC(=O)NC1CCCCCC1)Cc1ccccc1	0	0	0	0	0
